Source: PubChem (National Center for Advancing Translational Sciences (NCATS))
Hits are enriched below; roughly 10% of the tested compounds scored in any of these assays.
Gal4-VP16 FLuc – counter-screen for ROR gamma inhibitors: Gal4-VP16 reporter; Drosophila S2 Gal4-VP16 UAS-luciferase, luminescence, 20 h; Potency, µM (highest dose often 53.6 µM), actives largely listed as inhibitors; hit rate 3.5% among 310,000;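 further: Gal4-VP16 expression switched on by copper sulfate through the metallothionein promoter; nearly all actives have a fitted effect of over 50% in size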
KB-V1 cytotox – KB-V1 MDR subline cytotoxicity; Potency, µM (titrated, usually from 46.1 µM), most hits filed as cytotoxic; AID 1347076; KB-V1 MDR cells viability, CellTiter-Glo, 72 h; hit rate 3.4% among 400,000; further: nearly all actives have a fitted effect of over 60% in size
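Drug-selected KB-V1 cells, grown in DMEM lacking phenol red with 10% FBS, receive compound titrations; after three days at 37 degrees C, surviving cell ATP is quantified by CellTiter-Glo luminescence and responses normalized and curve-fitted.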
RORg inh – ROR gamma (mouse) transcription inhibition | Drosophila S2 Gal4-RORgamma UAS-luciferase reporter, 20 h | Potency, µM (highest dose often 53.6 µM), usual class: inhibitors | hit rate 5.4% among 310,000; further: nearly all actives have a fitted effect of over 60% in size
Target sequence (P51450 whole entry, looked up, the tested form may be a part): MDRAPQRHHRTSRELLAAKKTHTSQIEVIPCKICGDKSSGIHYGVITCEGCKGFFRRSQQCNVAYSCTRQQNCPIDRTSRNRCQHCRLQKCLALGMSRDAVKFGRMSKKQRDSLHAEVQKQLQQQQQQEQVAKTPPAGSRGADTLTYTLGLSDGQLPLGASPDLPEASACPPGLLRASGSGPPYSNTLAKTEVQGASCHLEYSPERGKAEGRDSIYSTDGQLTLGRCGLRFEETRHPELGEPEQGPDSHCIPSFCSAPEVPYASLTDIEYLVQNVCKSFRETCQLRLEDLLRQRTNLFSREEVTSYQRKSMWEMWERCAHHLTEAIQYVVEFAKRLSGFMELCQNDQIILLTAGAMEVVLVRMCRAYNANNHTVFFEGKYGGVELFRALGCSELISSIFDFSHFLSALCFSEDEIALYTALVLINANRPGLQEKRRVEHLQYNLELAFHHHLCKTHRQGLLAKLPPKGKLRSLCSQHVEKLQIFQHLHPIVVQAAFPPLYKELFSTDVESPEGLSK
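Schneider cells (Drosophila), stable Gal4 DBD–ROR gamma + UAS-luc; 1 hr cmpd preincubation; Cu2+ induction 700 uM final; 20 hr ambient; luminescence.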
KB-3-1 cytotox – KB-3-1 parental cell cytotoxicity | KB-3-1 viability, CellTiter-Glo ATP luminescence, 72 h | hit rate 1.4% among 400,000 | Potency, µM (highest dose often 46.1 µM), most hits filed as cytotoxic; further: nearly all actives have a fitted effect of over 60% in size
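Luminescent ATP read-out (CellTiter-Glo) measures survival of drug-naive KB-3-1 cells after 72 h compound exposure at 37 °C. Titration series was screened from lowest to highest concentration, with DMSO vehicle plates as background controls.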
MCF10A rerep – DNA re-replication induction in MCF 10a cells. MCF 10A DNA re-replication, Hoechst nuclear intensity, 48 h. Potency, µM (titrated, usually from 46.1 µM), actives largely listed as activators. hit rate 2.9% among 350,000. AID 624296; further: nearly all actives have a fitted effect of over 50% in size
SW480 rereplic – induces DNA re-replication in SW480 colon adenocarcinoma cells; SW480 DNA re-replication, Hoechst DNA content imaging, 48 h; Potency, µM (highest dose often 46.1 µM), most hits filed as activators; hit rate 1.8% among 340,000; AID 624297; further: nearly all actives have a fitted effect of over 55% in size
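Image-based DNA-content assay: after two days of treatment, nuclei were labelled with the DNA dye Hoechst and imaged, and hits were compounds raising the count of nuclei showing high fluorescence intensity.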
Large screens that a line does not name were inactive; ! = not confirmed by another sample. The call rests on the fitted dose curve; in most records, active means well fitted curve in the direction sought with a large enough effect; inconclusive means small, poorly fitted or top-dose-only effect, or another doubt; inactive means no such curve, though single readings can be large; an effect the other way counts as inactive or inconclusive.

CC(=C/C=C/C(C)=C/C=C/C=C(C)/C=C/C=C(C)/C=C/C(=O)O)/C=C/C(=O)O	none (no result: KB-V1 cytotox, KB-3-1 cytotox, MCF10A rerep, SW480 rereplic)
COC(=O)[C@@]12CCCCN1[C@H](c1ccc(-c3ccc(OC)cc3)cc1)[C@@H]1C(=O)N(C)C(=O)[C@@H]12	KB-3-1 cytotox inconclusive (no result: Gal4-VP16 FLuc, RORg inh)
O=C(/C=C/c1ccc(Cl)cc1)NC(=S)Nc1ccc(NC(=O)c2ccco2)cc1	Gal4-VP16 FLuc 7.08µM, RORg inh 4.47µM
Cc1ccc(-n2c(CCc3ccccc3)n[nH]c2=S)cc1C	Gal4-VP16 FLuc inconclusive
COc1ccc(NC(=O)C(=O)NCCC2CCCCN2S(=O)(=O)c2ccccc2)cc1 (centres undefined)	KB-V1 cytotox inconclusive, KB-3-1 cytotox 4.6µM, MCF10A rerep inconclusive, SW480 rereplic 15µM (no result: Gal4-VP16 FLuc, RORg inh)
CC(=O)c1c(NC(=O)c2ccccc2)[nH]c(-c2ccccc2)nc1=S	Gal4-VP16 FLuc 8.91µM, RORg inh 3.16µM
COc1cccc2sc(NC(=O)c3ccc(S(=O)(=O)N4CCC(C)CC4)cc3)nc12	none (no result: Gal4-VP16 FLuc, RORg inh, MCF10A rerep, SW480 rereplic)
CCN(CC)c1ccc(C=Nc2cc(C)ccc2C)c(O)c1	KB-V1 cytotox 23µM, KB-3-1 cytotox inconclusive, SW480 rereplic inconclusive
O=C(Nc1nc2ccccc2n1Cc1ccc(Cl)cc1)c1ccco1	Gal4-VP16 FLuc 2µM, RORg inh 0.708µM, MCF10A rerep inconclusive
COc1ccc(C(OC(=O)c2c(C)noc2C)C(=O)NC2CCCC2)cc1 (centres undefined)	KB-V1 cytotox 5.2µM
COc1ccc(CNC(=O)C(C)N2CCN(S(=O)(=O)c3ccccc3F)CC2)cc1 (centres undefined)	KB-V1 cytotox 23µM (no result: Gal4-VP16 FLuc, RORg inh)
COc1cc(C(=O)NS(=O)(=O)c2ccccc2C)ccc1Cc1cn(C)c2ccc(NC(=O)OC3CCCC3)cc12	RORg inh inconclusive, MCF10A rerep 21µM (no result: KB-V1 cytotox, KB-3-1 cytotox)
O=C(Cn1ncc(Cl)c(Cl)c1=O)c1ccc2c(c1)OCCO2	KB-V1 cytotox 21µM, KB-3-1 cytotox inconclusive, MCF10A rerep 2.9µM, SW480 rereplic inconclusive (no result: Gal4-VP16 FLuc, RORg inh)
Cc1ccc(NC(=O)C2C3CC4OC(=O)C2C4C3)cc1Cl (centres undefined)	MCF10A rerep 3.7µM
CCCn1nnc(NC(=S)NC(=O)C(C)(C)C)n1	Gal4-VP16 FLuc 8.9µM, RORg inh 3.5µM
O=C(N/N=C/c1ccc(OCc2ccccc2)cc1)c1ccncc1	RORg inh 12.6µM, MCF10A rerep inconclusive
CC(=O)Nc1ccc(NC(=O)C(C)OC(=O)CCCc2c[nH]c3ccccc23)cc1 (centres undefined)	SW480 rereplic 6.5µM (no result: Gal4-VP16 FLuc, RORg inh)
CCC(C)NC(=S)Nc1ccccc1 (centres undefined)	Gal4-VP16 FLuc inconclusive, RORg inh 5.6µM
CC(C)Oc1ccc(CCc2n[nH]c(=S)n2-c2ccccc2)cc1	RORg inh 7.1µM
CC(C)[C@H](CO)Nc1nc(NCc2ccc(S(N)(=O)=O)cc2)c2ncn(C(C)C)c2n1	KB-3-1 cytotox inconclusive, SW480 rereplic 18µM
CCCOC(=O)N[C@@H]1C(=O)N2C(C(=O)OCCC)=C(C)CS[C@H]12	KB-V1 cytotox inconclusive, KB-3-1 cytotox 16µM!
C=CCn1c(Cc2c[nH]c3ccccc23)n[nH]c1=S	none
CC(=O)N1CCN(C(=O)CNC(=O)c2cccs2)CC1	KB-V1 cytotox inconclusive (no result: Gal4-VP16 FLuc, RORg inh)
CC1CCC(C(C)C)C(OCC(O)CNC(C)(C)C)C1 (centres undefined)	none
COc1cccc(C(=O)NCC2OCCc3ccccc32)c1 (centres undefined)	KB-V1 cytotox inconclusive (no result: Gal4-VP16 FLuc, RORg inh, MCF10A rerep, SW480 rereplic)
CC(C)NC(=O)N1CC(c2ccccc2)C(c2ccc(Cl)cc2)=N1 (centres undefined)	KB-V1 cytotox inconclusive
COCCCNC(=O)C(C)n1c2ccccc2c2cnn(C)c(=O)c21 (centres undefined)	none (no result: Gal4-VP16 FLuc, RORg inh, MCF10A rerep, SW480 rereplic)
CC1(C)CCC[C@@](C)([C@H]2CC[C@]3(C)[C@@H]2[C@H](O)CC2[C@@]4(C)CC[C@H](O)C(C)(C)[C@@H]4[C@@H](O)C[C@]23C)O1 (some centres undefined)	RORg inh inconclusive (no result: KB-V1 cytotox, KB-3-1 cytotox, MCF10A rerep, SW480 rereplic)
Cc1sc2ncnc(SCC(=O)NNC(=O)COc3cccc4ccccc34)c2c1C	KB-V1 cytotox inconclusive, KB-3-1 cytotox inconclusive, MCF10A rerep 23µM, SW480 rereplic inconclusive
Cn1c(SCc2ccc(F)cc2)nnc1-c1cccs1	Gal4-VP16 FLuc inconclusive, KB-V1 cytotox 16µM
COc1ccc(/C=C/C(=O)OCC(=O)NCc2ccccc2)cc1OC	KB-3-1 cytotox inconclusive, MCF10A rerep 23µM (no result: Gal4-VP16 FLuc, RORg inh)
CC(C)CC1Nc2ncnc(N3CCCCC3)c2N(Cc2ccccc2)C1=O (centres undefined)	SW480 rereplic inconclusive (no result: Gal4-VP16 FLuc, RORg inh)
Cc1cccc(N2CCN(C(=O)C3CCC(CNS(=O)(=O)c4cccs4)CC3)CC2)c1C (centres undefined)	Gal4-VP16 FLuc 11µM, KB-V1 cytotox inconclusive, RORg inh inconclusive, KB-3-1 cytotox 21µM, MCF10A rerep inconclusive, SW480 rereplic inconclusive
CCn1c(C)nc2cc(C(=O)NNC(=S)Nc3ccccc3OC)ccc21	RORg inh 13µM
O=C(/C=C/c1ccccc1Br)c1ccc2c(c1)OCO2	Gal4-VP16 FLuc inconclusive, KB-V1 cytotox inconclusive, KB-3-1 cytotox inconclusive, MCF10A rerep inconclusive, SW480 rereplic inconclusive
CC1CCCN(c2nc3ccsc3c(=O)s2)C1 (centres undefined)	KB-V1 cytotox 16µM, KB-3-1 cytotox inconclusive, MCF10A rerep 18µM
O=C(CBr)c1ccc(Oc2ccc(C(=O)C[n+]3cccc(Br)c3)cc2)cc1	none (no result: Gal4-VP16 FLuc, RORg inh, MCF10A rerep, SW480 rereplic)
O=C(Nc1nccs1)c1cnc2sccn2c1=O	KB-V1 cytotox inconclusive (no result: Gal4-VP16 FLuc, RORg inh, MCF10A rerep, SW480 rereplic)
COc1cccc(/C=N/NC(=O)c2cc3cc([N+](=O)[O-])ccc3s2)c1O	Gal4-VP16 FLuc 2.5µM, KB-V1 cytotox inconclusive, RORg inh 1.4µM, KB-3-1 cytotox inconclusive, MCF10A rerep inconclusive, SW480 rereplic 1.8µM
O=C(NCC1CCCO1)c1cc(-c2ccccc2)on1 (centres undefined)	KB-V1 cytotox 21µM
CSCCC(NC(=O)c1ccco1)C(=O)N1CC(C)OC(C)C1 (centres undefined)	none (no result: Gal4-VP16 FLuc, RORg inh)
Cc1ccc(-n2ncc3c(=O)[nH]c(SCC(=O)N4CCOCC4)nc32)cc1	MCF10A rerep 26µM
CC1CCc2c(sc(NC(=O)COc3ccccc3C(C)(C)C)c2C#N)C1 (centres undefined)	none (no result: Gal4-VP16 FLuc, RORg inh, MCF10A rerep, SW480 rereplic)
O=C(c1cn(Cc2ccccc2)nc1-c1ccccc1)N1CCN(c2ccccn2)CC1	KB-V1 cytotox inconclusive, KB-3-1 cytotox 10µM, SW480 rereplic inconclusive (no result: Gal4-VP16 FLuc, RORg inh)
Cc1cccc(CNC(=O)c2ccc(C)c(-n3c(C)nc4cccnc43)c2)c1	none (no result: Gal4-VP16 FLuc, RORg inh, MCF10A rerep, SW480 rereplic)
Cc1ccc2cc3c(N)[nH]nc3nc2c1	KB-V1 cytotox 18µM (no result: SW480 rereplic)
COc1ccc(-n2nnnc2S(=O)(=O)Cc2ccc(C(=O)O)cc2)cc1	MCF10A rerep 16.4µM, SW480 rereplic 7.31µM
